36 molecules from PubChem BioAssay (NCATS) can be followed below.

Inconclusive results are not listed. Unmarked numbers belong to inactive results. Calls of active or inactive are those of the source. Calls come from the whole dose curve; as a rule, active = well fitted inhibition curve with a large enough effect; inconclusive = small, poorly fitted or top-dose-only effect; inactive = flat fitted curve, though single readings scatter.
Potency is the fitted concentration of half-maximal effect.

The first assay is described as follows: BET inhibitor-based combinations targeting novel dependencies in MECOM-rearranged (r) AML: AML-191 cell line (AID 2202236; note: nearly all actives have a fitted effect of over 35% in size;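 for viability (% of control): plate controls were vehicle wells for no effect and wells without cells for full effect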). Conditions: AML-191 viability, CellTiter-Glo luminescence, 48 h; series mostly up to 46 µM; viability (% of control): at the top concentration. The method, boiled down:
(§1)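 Each compound was tested at eleven concentrations on cells seeded at 500/well. After two days' incubation, ATP-based luminescence reported viability; responses relative to DMSO and blank wells yielded AUC and cell-line-centred Z-AUC.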
(In general: In ATP-based viability assays light output follows the ATP content of the culture.)
For the molecule `CCN(CCO)CCCC(C)Nc1ccnc2cc(Cl)ccc12` (configuration not stated), the viability (% of control) is 74.5% [at 5.12 µM]. Regarding `CCCCc1oc2ccc(NS(C)(=O)=O)cc2c1C(=O)c1ccc(OCCCN(CCCC)CCCC)cc1`, the Potency was 10.5 µM (active). In the case of `Cn1cncc1C(N)(c1ccc(Cl)cc1)c1ccc2c(c1)c(-c1cccc(Cl)c1)cc(=O)n2C` (configuration not stated), the Potency was 4.17 µM (active). For the molecule `CC(C)(C)c1cc(C(=O)O)c(NC(=O)Nc2ccc3[nH]ncc3c2)s1`, the “viability (% of control)” value was 113%.

In the case of `CCC(CC)C(c1ccc(Nc2nc3ccccc3s2)cc1)n1cncn1` (configuration not stated), the Potency was 16.6 µM (active).

Consider `Cc1cc(C(=O)N2CCN(c3cccc(Cl)c3)CC2)n(-c2ccccc2)n1`, for which the Potency was 2.09 µM (active). As to `COc1ccc(CCC(=O)Nc2nc3ccc(Cl)cc3s2)cc1OC`, the “viability (% of control)” value is 105%.

On to `Clc1cccc(-n2nnnc2NCc2ccccc2Oc2ccccn2)c1Cl`, for which the “viability (% of control)” value is 95%. With `O=C(C(c1ccccc1)c1ccccc1)N1CCN(CC(O)COc2cccc3ncccc23)CC1` (configuration not stated), the Potency is 18.6 µM (active). `OC[C@H]1O[C@@H](Oc2cc(O)cc(/C=C/c3ccc(O)cc3)c2)[C@H](O)[C@@H](O)[C@@H]1O`: the “viability (% of control)” value was 104%. Still for that read-out and setting: under `C[C@H]1CN(C[C@H](Cc2ccccc2)C(=O)NCC(=O)O)CC[C@@]1(C)c1cccc(O)c1` stands 103%; under `O=C(NCC(=O)N1CC[C@H](NC2CCC(O)(c3ccc(-c4ncccn4)cn3)CC2)C1)c1cccc(C(F)(F)F)c1` (some centres not stated), 105%.

Turning to `C[C@]12CC[C@H](O)CC1=CCC1C2CC[C@]2(C)C(n3cnc4ccccc43)=CCC12` (some centres not stated), the Potency was 18.6 µM (active). Same read-out and setting: under `NS(=O)(=O)OC[C@@H]1C[C@@H](n2ccc3c(N[C@H]4CCc5ccccc54)ncnc32)C[C@@H]1O` stands 0.934 µM (active); under `NCC(=O)Nc1ccc(-n2nc(C(F)(F)F)cc2-c2ccc3c(ccc4ccccc43)c2)cc1`, 16.6 µM (active). As to `COc1ccc2cc(OCC3(C(=O)O)CN(C(=O)c4ccc(F)cc4)C3)ccc2c1`, the “viability (% of control)” value is 103%. On to `COc1ccc(N(C)c2nc(C)nc3ccccc23)cc1`, for which the Potency was 0.0093 µM (active). Turning to `COc1ccc2c(OCc3nnc4ccc(-c5ccccc5)nn34)ccnc2c1`, the “viability (% of control)” value is 117%.

Take `Cc1cc(OCc2nnc(SC3CCCC3)n2-c2cccnc2)ccc1-c1ccc(S(C)(=O)=O)cc1`: the Potency is 8.33 µM (active).

Take `COCCOc1ccc(N2CCN(CCn3ncc4c3nc(N)n3nc(-c5ccco5)nc43)CC2)cc1`: the “viability (% of control)” value was 111%.

Regarding `Cn1c(CNc2ccc(C(=N)N)cc2)nc2cc(C(=O)N(CCC(=O)O)c3ccccn3)ccc21`, the viability (% of control) was 101% [at 0.315 µM]. With `CN1CC[C@@H](NC(=O)Nc2ccc(C#N)cc2)C[C@@H]1c1nc2ccccc2[nH]1`, the “viability (% of control)” value was 101%. Turning to `COc1cccc(Nc2c(C(N)=O)cnc3c(C)cc(S(=O)(=O)c4cccc(C(=O)N(C)C)c4)cc23)c1`, the Potency is 5.9 µM (active). Same read-out and setting: the value for `CC(C)(N)C(=O)N[C@H](COCc1ccccc1)C(=O)N1CCC2(CC1)CN(S(C)(=O)=O)c1ccccc12` was 20.9 µM (active); that for `COc1cccc2c(NCc3ccccc3)nc(-n3c(N)nc4ccccc43)nc12` was 2.95 µM (active); that for `COC(=O)Nc1nc2ccc(C(=O)c3ccc(F)cc3)cc2[nH]1` was 0.332 µM (active). Consider `COc1cc2c(cc1OC)CN(CCc1ccc(NC(=O)c3cccc4c(=O)c5cccc(OC)c5[nH]c34)cc1)CC2`, for which the “viability (% of control)” value was 107%.

On to `Cc1cccc(-c2nn3c(c2-c2ccnc4ccc(C(N)=O)cc24)CCC3)n1`, for which the “viability (% of control)” value is 116%. The same measure, in the same setting: under `CC(C)OC(=O)C1=CN(C(=O)c2ccc(F)c(F)c2)CC(C)(C)c2c1[nH]c1ccccc21` stands 106%.

As for `Cc1nnc(C(C)C)n1C1CC2CCC(C1)N2CC[C@H](NC(=O)C1CCC(F)(F)CC1)c1ccccc1` (some centres not stated), the “viability (% of control)” value is 102%.

Another assay in a line: BET inhibitor-based combinations targeting novel dependencies in MECOM-rearranged (r) AML: AML-194 cell line (AID 2202237; note: nearly all actives have a fitted effect of over 40% in size;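 for viability (% of control): plate controls were vehicle wells for no effect and wells without cells for full effect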). Conditions: AML-194 (MECOM-r AML) viability, CellTiter-Glo, 48 h; series mostly up to 46 µM; viability (% of control): at the top concentration. In a few lines: as §1
Take `CCN(CCO)CCCC(C)Nc1ccnc2cc(Cl)ccc12` (configuration not stated): the viability (% of control) was 88% [at 5.12 µM]. For `CCCCc1oc2ccc(NS(C)(=O)=O)cc2c1C(=O)c1ccc(OCCCN(CCCC)CCCC)cc1`, the Potency was 10.5 µM (active). `CC(C)(C)c1cc(C(=O)O)c(NC(=O)Nc2ccc3[nH]ncc3c2)s1`: the “viability (% of control)” value is 116%. For the molecule `Cc1cc(C(=O)N2CCN(c3cccc(Cl)c3)CC2)n(-c2ccccc2)n1`, the Potency was 2.63 µM (active). As for `COc1ccc(CCC(=O)Nc2nc3ccc(Cl)cc3s2)cc1OC`, the “viability (% of control)” value is 99.4%. Same read-out and setting: under `Clc1cccc(-n2nnnc2NCc2ccccc2Oc2ccccn2)c1Cl` stands 101%; under `OC[C@H]1O[C@@H](Oc2cc(O)cc(/C=C/c3ccc(O)cc3)c2)[C@H](O)[C@@H](O)[C@@H]1O`, 119%.

As to `C[C@H]1CN(C[C@H](Cc2ccccc2)C(=O)NCC(=O)O)CC[C@@]1(C)c1cccc(O)c1`, the “viability (% of control)” value was 121%.

Consider `CC(C)(C)NC(=O)Nc1cccc(Nc2ncc(F)c(NC(C)(C)CO)n2)c1`, for which the Potency is 5.9 µM (active). As for `C[C@]12CC[C@H](O)CC1=CCC1C2CC[C@]2(C)C(n3cnc4ccccc43)=CCC12` (some centres not stated), the “viability (% of control)” value is 104%. Regarding `NS(=O)(=O)OC[C@@H]1C[C@@H](n2ccc3c(N[C@H]4CCc5ccccc54)ncnc32)C[C@@H]1O`, the Potency is 0.934 µM (active). As for `Cc1cc(-c2ncc(CC(=O)Nc3ccc(-c4cnccn4)cn3)cc2C)ccn1`, the “viability (% of control)” value is 87.8%. Same read-out and setting: the value for `COc1ccc2c(OCc3nnc4ccc(-c5ccccc5)nn34)ccnc2c1` was 116%. With `Cc1cc(OCc2nnc(SC3CCCC3)n2-c2cccnc2)ccc1-c1ccc(S(C)(=O)=O)cc1`, the Potency was 7.42 µM (active). Turning to `CNC(=O)c1ccc(-c2cnc3ncc(Cc4ccc5ncccc5c4)n3n2)cc1F`, the “viability (% of control)” value is 98.4%.

As for `COCCOc1ccc(N2CCN(CCn3ncc4c3nc(N)n3nc(-c5ccco5)nc43)CC2)cc1`, the “viability (% of control)” value is 109%.

Consider `COC(=O)N(C)c1c(N)nc(-c2nn(Cc3ccccc3F)c3ncccc23)nc1N`, for which the “viability (% of control)” value was 107%. Take `Cn1c(CNc2ccc(C(=N)N)cc2)nc2cc(C(=O)N(CCC(=O)O)c3ccccn3)ccc21`: the viability (% of control) was 118% [at 0.315 µM].

As for `CN1CC[C@@H](NC(=O)Nc2ccc(C#N)cc2)C[C@@H]1c1nc2ccccc2[nH]1`, the “viability (% of control)” value is 109%. Still for that read-out and setting: the value for `COc1cccc(Nc2c(C(N)=O)cnc3c(C)cc(S(=O)(=O)c4cccc(C(=O)N(C)C)c4)cc23)c1` was 103%; that for `COc1ccc(-n2c(SCCCN3C(=O)c4cccc5cccc(c45)C3=O)nnc2-c2ccncc2)cc1` was 94.5%. On to `COc1cccc2c(NCc3ccccc3)nc(-n3c(N)nc4ccccc43)nc12`, for which the Potency was 2.63 µM (active). Still for that read-out and setting: the value for `COC(=O)Nc1nc2ccc(C(=O)c3ccc(F)cc3)cc2[nH]1` was 0.332 µM (active). In the case of `COc1cc2c(cc1OC)CN(CCc1ccc(NC(=O)c3cccc4c(=O)c5cccc(OC)c5[nH]c34)cc1)CC2`, the “viability (% of control)” value was 113%. Same read-out and setting: under `Cc1cccc(-c2nn3c(c2-c2ccnc4ccc(C(N)=O)cc24)CCC3)n1` stands 110%; under `COc1ccc(-n2nc(C(N)=O)c3c2C(=O)N(c2ccc(N4CCCCC4=O)cc2)CC3)cc1`, 93.6%; under `Cc1nnc(C(C)C)n1C1CC2CCC(C1)N2CC[C@H](NC(=O)C1CCC(F)(F)CC1)c1ccccc1` (some centres not stated), 95.7%.
